Data on three compounds can be found in PubChem BioAssay (EPA / NIEHS).

Usually AC50 stands for the concentration giving half of the maximal activity seen.

Holding throughout (settings): mRNA level, 48 h; actives raise or lower the signal
Read-out in test [1]: ATP-citrate lyase (ACLY), ACLY (gene 47)
In words: LTEA_HepaRG_ACLY: Life Technologies and Expression Analysis (LTEA) Assay for ATP-citrate lyase (ACLY) using HepaRG (AID 2283466). In outline: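 Differentiated HepaRG cells exposed 48 h in serum-free induction medium to eight half-log concentrations up to 100 uM in 0.5% DMSO, duplicates. Transcript measured by Fluidigm TaqMan qRT-PCR, normalized to ACTB, GAPDH, POLR2A; bidirectional fit versus DMSO.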

Read-out in test [2]: Peroxisomal acyl-coenzyme A oxidase 1 (ACOX1) gene, ACOX1 (gene 51)
In words: LTEA_HepaRG_ACOX1: Life Technologies and Expression Analysis (LTEA) Assay for Peroxisomal acyl-coenzyme A oxidase 1 (ACOX1) gene using HepaRG (AID 2283467). In outline: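 HepaRG cells, plated 48 h then switched to serum-free induction medium, were exposed in duplicate for 48 h to 8-point half-log concentrations up to 100 uM in 0.5% DMSO. ACOX1 mRNA was measured by qRT-PCR, normalized to ACTB/GAPDH/POLR2A, and fitted bidirectionally versus DMSO.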

Read-out in test [3]: Alkaline Phosphatase, Placental (ALPP) gene, ALPP (gene 250)
Put plainly: LTEA_HepaRG_ALPP: Life Technologies and Expression Analysis (LTEA) Assay for Alkaline Phosphatase, Placental (ALPP) gene using HepaRG (AID 2283468). A digest of the protocol:
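HepaRG cells plated 48 h, then exposed in duplicate for 48 h in serum-free induction medium to 8-point half-log series from 100 uM in 0.5% DMSO. ALPP mRNA by TaqMan qRT-PCR, normalized to ACTB/GAPDH/POLR2A; bidirectional fit versus DMSO.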

Read-out in test [4]: Bcl-2 (BAD) gene, BAD (gene 572)
In words: LTEA_HepaRG_BAD: Life Technologies and Expression Analysis (LTEA) Assay for Bcl-2 (BAD) gene using HepaRG (AID 2283469). A digest of the protocol:
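Differentiated HepaRG cells were exposed in duplicate in 0.5% DMSO for 48 h to eight-point half-log concentrations up to 100 uM. BAD mRNA was measured by Fluidigm TaqMan qRT-PCR, normalized to ACTB, GAPDH and POLR2A, and fitted bidirectionally against DMSO.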

Read-out in test [5]: Bcl-2 (BAX) gene, BAX (gene 581)
Put plainly: LTEA_HepaRG_BAX: Life Technologies and Expression Analysis (LTEA) Assay for Bcl-2 (BAX) gene using HepaRG (AID 2283470). A digest of the protocol: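 HepaRG (human liver), 48 h exposure, duplicate wells. 8-pt curve, half-log from 100 uM, 0.5% DMSO. BAX transcript by TaqMan qRT-PCR; ACTB/GAPDH/POLR2A normalization; gain or loss vs DMSO baseline.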

Read-out in test [6]: adenosine kinase (ADK) gene, ADK (gene 132)
Put plainly: LTEA_HepaRG_ADK: Life Technologies and Expression Analysis (LTEA) Assay for adenosine kinase (ADK) gene using HepaRG (AID 2283471). A digest of the protocol: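 HepaRG (human liver), 48 h chemical exposure, 8-pt half-log series, top 100 uM, 0.5% DMSO vehicle. Readout: ADK mRNA by qRT-PCR vs housekeeping genes; bidirectional curve fit relative to DMSO baseline.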

Read-out in test [7]: Alpha-fetoprotein (AFP) gene, AFP (gene 174)
In words: LTEA_HepaRG_AFP: Life Technologies and Expression Analysis (LTEA) Assay for Alpha-fetoprotein (AFP) gene using HepaRG (AID 2283472). In outline: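 HepaRG, single lot; 48 h post-plating -> serum-free induction medium; cpd 8-pt, 100 uM top, half-log, 0.5% DMSO, duplicate, 48 h. RNA -> qRT-PCR AFP, norm ACTB/GAPDH/POLR2A. Bidirectional fit vs DMSO.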

Read-out in test [8]: BCL2L11 (gene 10018)
Put plainly: LTEA_HepaRG_BCL2L11: Life Technologies and Expression Analysis (LTEA) Assay for Bcl-2 (BCL2L11) gene using HepaRG (AID 2283473). In outline: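 Differentiated human HepaRG cells were exposed 48 h in serum-free induction medium to eight half-log concentrations up to 100 uM in 0.5% DMSO, in duplicate. BCL2L11 mRNA was quantified by TaqMan qRT-PCR, normalized to ACTB, GAPDH and POLR2A; induction or repression fitted versus DMSO.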

Read-out in test [9]: Apoptosis regulator Bcl-2 (Homo sapiens) (UniProt P10415)
In words: LTEA_HepaRG_BCL2: Life Technologies and Expression Analysis (LTEA) Assay for Bcl-2 gene using HepaRG (AID 2283475). In outline: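 HepaRG, plated 48 h then switched to serum-free induction medium; dosed 48 h, 8 conc. (max 100 uM, half-log steps), duplicate, 0.5% DMSO. Lysis in RLT, RNA isolated, TaqMan qRT-PCR for BCL2; ACTB/GAPDH/POLR2A normalisation; bidirectional fit vs DMSO.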

Read-out in test [10]: Bcl-2 (BID) gene, BID (gene 637)
In words: LTEA_HepaRG_BID: Life Technologies and Expression Analysis (LTEA) Assay for Bcl-2 (BID) gene using HepaRG (AID 2283476). A digest of the protocol:
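Transcript levels of BID, measured by qRT-PCR and normalized to three housekeeping genes, were fitted bidirectionally against DMSO controls. Cells were HepaRG, dosed 48 h at up to 100 uM.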

Read-out in test [11]: Caspase-3 (Homo sapiens) (UniProt P42574)
Put plainly: LTEA_HepaRG_CASP3: Life Technologies and Expression Analysis (LTEA) Assay for cysteine-aspartic acid protease (CASP3) using HepaRG (AID 2283477). In outline:
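Differentiated HepaRG cells, plated 48 h, were treated in duplicate in serum-free induction medium for 48 h with eight half-log concentrations up to 100 uM in 0.5% DMSO. CASP3 mRNA measured by qRT-PCR, normalized to ACTB, GAPDH, POLR2A.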

Read-out in test [12]: Cytochrome P450 (CYP24A1), CYP24A1 (gene 1591)
In words: LTEA_HepaRG_CYP24A1: Life Technologies and Expression Analysis (LTEA) Assay for Cytochrome P450 (CYP24A1) using HepaRG (AID 2283478). In outline: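 HepaRG cells plated 48 h, then exposed in duplicate in serum-free induction medium for 48 h to 8-point half-log series from 100 uM in 0.5% DMSO. CYP24A1 mRNA by Fluidigm qRT-PCR, normalized to ACTB, GAPDH, POLR2A; bidirectional fit versus DMSO.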

Read-out in test [13]: Cytochrome P450 (CYP1A2), CYP1A2 (gene 1544)
Put plainly: LTEA_HepaRG_CYP1A2: Life Technologies and Expression Analysis (LTEA) Assay for Cytochrome P450 (CYP1A2) using HepaRG (AID 2283479). A digest of the protocol: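 Differentiated human HepaRG cells in serum-free induction medium exposed 48 hours in duplicate to 8 half-log concentrations from 100 uM, 0.5% DMSO. CYP1A2 mRNA quantified by qRT-PCR, normalized to ACTB, GAPDH and POLR2A; bidirectional fitting versus DMSO.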

Read-out in test [14]: cysteine-aspartic acid protease (CASP8), CASP8 (gene 841)
Put plainly: LTEA_HepaRG_CASP8: Life Technologies and Expression Analysis (LTEA) Assay for cysteine-aspartic acid protease (CASP8) using HepaRG (AID 2283480). In outline:
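Differentiated HepaRG cells in serum-free induction medium, 48 h exposure, eight-point half-log series from 100 uM in 0.5% DMSO, duplicates. CASP8 mRNA by qRT-PCR, normalized to ACTB, GAPDH, POLR2A; bidirectional fit versus DMSO.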

Read-out in test [15]: Cytochrome P450 (CYP2B6), CYP2B6 (gene 1555)
In words: LTEA_HepaRG_CYP2B6: Life Technologies and Expression Analysis (LTEA) Assay for Cytochrome P450 (CYP2B6) using HepaRG (AID 2283481). A digest of the protocol: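 Differentiated human HepaRG cells in serum-free induction medium, dosed in duplicate for 48 h over 8 half-log concentrations topping at 100 uM (0.5% DMSO). CYP2B6 mRNA measured by TaqMan qRT-PCR, normalized to ACTB, GAPDH, POLR2A; bidirectional fit versus DMSO.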

Read-out in test [16]: Cytochrome P450 2C19 (Homo sapiens) (UniProt P33261)
In words: LTEA_HepaRG_CYP2C19: Life Technologies and Expression Analysis (LTEA) Assay for CYP2C19 using HepaRG (AID 2283482). In outline:
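Differentiated HepaRG cells in serum-free induction medium exposed 48 h in duplicate, 8 concentrations from 100 uM by half-log steps in 0.5% DMSO. CYP2C19 mRNA measured by TaqMan qRT-PCR, normalized to ACTB, GAPDH, POLR2A. Bidirectional fit versus DMSO.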

Read-out in test [17]: CYP2C8 (gene 1558)
In words: LTEA_HepaRG_CYP2C8: Life Technologies and Expression Analysis (LTEA) Assay for CYP2C8 using HepaRG (AID 2283483). A digest of the protocol: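 Differentiated HepaRG cells in serum-free induction medium exposed 48 h in duplicate to 8 half-log concentrations from 100 uM in 0.5% DMSO. CYP2C8 mRNA by qRT-PCR normalized to ACTB, GAPDH, POLR2A; bidirectional fit versus DMSO.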

Read-out in test [18]: CYP2C9 (gene 1559)
In words: LTEA_HepaRG_CYP2C9: Life Technologies and Expression Analysis (LTEA) Assay for CYP2C9 using HepaRG (AID 2283484). A digest of the protocol: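 Differentiated human HepaRG cells in serum-free induction medium were exposed 48 h to chemicals in 8-point half-log series from 100 uM (0.5% DMSO), in duplicate. CYP2C9 mRNA was measured by qRT-PCR, normalized to ACTB/GAPDH/POLR2A, with bidirectional fitting versus DMSO.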

Read-out in test [19]: Broad substrate specificity ATP-binding cassette transporter ABCG2 (Homo sapiens) (UniProt Q9UNQ0)
In words: LTEA_HepaRG_ABCG2: Life Technologies and Expression Analysis (LTEA) Assay for ABC Transporter (ABCG2) using HepaRG (AID 2283465). A digest of the protocol:
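Differentiated HepaRG cells were exposed for 48 h in serum-free induction medium to 8 half-log concentrations, top 100 uM, in 0.5% DMSO. ABCG2 mRNA was measured by qRT-PCR, normalized to ACTB, GAPDH and POLR2A, with bidirectional fitting versus DMSO.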

“And” between values parts separate entries of the source, which are not always exact repeats. Equal entries are not always repeated. The source made the active and inactive calls. How the source made its calls: active means hit-call score of the fitted dose curve at least 0.9, where 1 is the maximum; inactive means score below 0.9.

Sequence of Apoptosis regulator Bcl-2 (Homo sapiens) (P10415 whole entry, looked up): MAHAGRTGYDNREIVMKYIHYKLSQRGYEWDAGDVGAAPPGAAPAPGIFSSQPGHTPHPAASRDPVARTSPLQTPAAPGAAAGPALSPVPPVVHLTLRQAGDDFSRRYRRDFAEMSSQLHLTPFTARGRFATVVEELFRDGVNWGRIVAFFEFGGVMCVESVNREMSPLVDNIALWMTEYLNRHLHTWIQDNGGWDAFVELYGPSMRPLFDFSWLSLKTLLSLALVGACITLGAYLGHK
Sequence of Cytochrome P450 2C19 (Homo sapiens) (P33261 whole entry, looked up): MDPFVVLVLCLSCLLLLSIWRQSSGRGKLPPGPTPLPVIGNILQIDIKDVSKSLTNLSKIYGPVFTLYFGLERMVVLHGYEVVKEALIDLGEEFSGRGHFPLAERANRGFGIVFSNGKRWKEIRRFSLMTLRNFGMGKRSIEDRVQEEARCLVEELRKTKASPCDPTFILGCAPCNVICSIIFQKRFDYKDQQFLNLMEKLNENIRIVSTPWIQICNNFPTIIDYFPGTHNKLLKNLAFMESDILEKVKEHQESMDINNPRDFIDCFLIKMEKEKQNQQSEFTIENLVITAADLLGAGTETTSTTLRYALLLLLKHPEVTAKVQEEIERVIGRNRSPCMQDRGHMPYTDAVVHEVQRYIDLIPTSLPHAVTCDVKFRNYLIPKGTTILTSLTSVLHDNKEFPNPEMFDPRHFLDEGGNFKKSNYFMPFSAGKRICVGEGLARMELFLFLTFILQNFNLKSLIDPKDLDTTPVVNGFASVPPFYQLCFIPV
Sequence of Caspase-3 (Homo sapiens) (P42574 whole entry, looked up): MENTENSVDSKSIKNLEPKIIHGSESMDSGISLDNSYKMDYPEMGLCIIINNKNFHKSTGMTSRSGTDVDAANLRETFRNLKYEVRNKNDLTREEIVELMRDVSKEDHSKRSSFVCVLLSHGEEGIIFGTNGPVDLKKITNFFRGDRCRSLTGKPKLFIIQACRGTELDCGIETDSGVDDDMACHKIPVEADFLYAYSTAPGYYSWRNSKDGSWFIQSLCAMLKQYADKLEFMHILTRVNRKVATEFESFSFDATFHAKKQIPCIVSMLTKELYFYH
Sequence of Broad substrate specificity ATP-binding cassette transporter ABCG2 (Homo sapiens) (Q9UNQ0 whole entry, looked up): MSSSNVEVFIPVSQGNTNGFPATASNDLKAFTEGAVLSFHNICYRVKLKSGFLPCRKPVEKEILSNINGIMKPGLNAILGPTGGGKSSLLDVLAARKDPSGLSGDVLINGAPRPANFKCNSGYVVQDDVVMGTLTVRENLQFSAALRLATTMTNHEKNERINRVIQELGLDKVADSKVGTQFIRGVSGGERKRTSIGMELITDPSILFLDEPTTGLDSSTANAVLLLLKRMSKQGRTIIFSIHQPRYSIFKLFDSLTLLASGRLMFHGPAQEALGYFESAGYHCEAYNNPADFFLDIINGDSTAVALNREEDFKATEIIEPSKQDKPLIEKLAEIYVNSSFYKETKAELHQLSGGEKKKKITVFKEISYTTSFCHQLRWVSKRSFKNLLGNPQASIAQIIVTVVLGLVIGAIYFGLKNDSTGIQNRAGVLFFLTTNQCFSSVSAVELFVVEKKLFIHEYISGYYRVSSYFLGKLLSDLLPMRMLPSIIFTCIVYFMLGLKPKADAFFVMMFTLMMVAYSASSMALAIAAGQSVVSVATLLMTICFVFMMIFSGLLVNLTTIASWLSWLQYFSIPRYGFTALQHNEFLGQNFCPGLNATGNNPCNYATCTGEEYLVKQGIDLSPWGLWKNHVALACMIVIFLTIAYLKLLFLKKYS

With `CO/C=C(/C(=O)OC)c1ccccc1Oc1cc(Oc2ccccc2C#N)ncn1`, the call in test [1], in test [4], in test [6], in test [10], in [11] and in test [12] was inactive. Also, the result in [14] was inactive. Further, the AC50 was 50 µM (active) and 63.3 µM (active) in [2]; 41.4 µM (active) and 50 µM (active) and 34 µM (active) in test [3]; 77.2 µM (active) and 69 µM (active) and 72.1 µM (active) in test [5]; 37.9 µM (active) and 69.5 µM (active) and 25.5 µM (active) in test [7]; 84.5 µM (active) and 73.8 µM (active) and 84.6 µM (active) in [8]; 86.3 µM (active) and 85.9 µM (active) and 86.9 µM (active) in test [9]. The AC50 was 84.5 µM (active) and 65.9 µM (active) and 66.5 µM (active) in test [13]; 75.2 µM (active) and 72.2 µM (active) and 71.5 µM (active) in test [15]; 84.1 µM (active) and 83.3 µM (active) and 82.3 µM (active) in test [16]; 79.9 µM (active) and 79.2 µM (active) and 78.1 µM (active) in test [17]; 79.1 µM (active) and 79 µM (active) and 93.4 µM (active) in test [18].

In the case of `COc1cnc(OC)n2nc(NS(=O)(=O)c3c(OCC(F)F)cccc3C(F)(F)F)nc12`, the call in [1], in test [2], in test [3], in test [4], in [5] and in test [6] was inactive. In addition, the outcome in test [9], in [10], in test [11], in test [12], in test [13] and in test [14] was inactive. Moreover, the compound was called inactive in test [17] and in test [18]. Besides, the AC50 was 50 µM (active) in [7], 6.02 µM (active) in [15] and 10.8 µM (active) in test [16].

On to `CCc1nn(C)c(C(=O)NCc2ccc(C(C)(C)C)cc2)c1Cl`, for which the AC50 in test [19] was 0.361 µM (active); in test [1] it was 0.502 µM (active); in test [2], 369 nM (active); in test [3], 688 nM (active); in test [5] it was 18 µM (active); in [6] it was 35.8 µM (active). For the same compound, the AC50 in test [7] was 0.965 µM (active); in test [9], 822 nM (active); in test [10] it was 50 µM (active); in test [11], 16.1 µM (active); in test [13] it was 866 nM (active); in test [14], 35.8 µM (active). Further, the concentration at half-maximal activity (AC50) is 0.346 µM (active) in [15], 20.7 µM (active) in test [16], 414 nM (active) in [17] and 5.99 µM (active) in test [18]. For the same compound, the call in test [4] and in [12] was inactive.
